Calls of active or inactive are those of the source. Rule for the calls: active = hit-call score of the fitted dose curve at least 0.9, where 1 is the maximum; inactive = score below 0.9.

From PubChem BioAssay (EPA / NIEHS) come the findings set out here.

Conditions in all cases: mRNA level, 48 h; actives raise or lower the signal
Read-out in test [1]: Tumor necrosis factor receptor superfamily member 6 (Homo sapiens) (UniProt P25445)
Description: LTEA_HepaRG_FAS: Life Technologies and Expression Analysis (LTEA) Assay for Fas cell surface death receptor (FAS) using HepaRG (AID 2283447). Summed up: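 FAS transcript level was measured by TaqMan qRT-PCR against three housekeeping genes after 48 h chemical exposure. Cells were HepaRG, 0.5% DMSO vehicle, with a top concentration of 100 uM and half-log dilutions over eight points, in duplicate.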

Read-out in test [2]: Fatty acid synthase (Homo sapiens) (UniProt P49327)
Description: LTEA_HepaRG_FASN: Life Technologies and Expression Analysis (LTEA) Assay for Fatty Acid Synthase (FASN) using HepaRG (AID 2283448). Summed up:
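Transcript-level assay: HepaRG liver cells are treated for 48 h across an eight-point range topping at 100 uM, and FASN mRNA, normalized to three housekeeping genes, is compared with DMSO controls in both directions.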

Read-out in test [3]: Cyclin Dependent Kinase Inhibitor 1A (CDKN1A), CDKN1A (gene 1026)
Description: LTEA_HepaRG_CDKN1A: Life Technologies and Expression Analysis (LTEA) Assay for Cyclin Dependent Kinase Inhibitor 1A (CDKN1A) using HepaRG (AID 2283450). Summed up: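 Differentiated HepaRG cells in serum-free induction medium, exposed 48 h in duplicate to eight half-log concentrations up to 100 uM in 0.5% DMSO. mRNA measured by TaqMan qRT-PCR, normalized to ACTB, GAPDH, POLR2A; bidirectional fit versus DMSO.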

Read-out in test [4]: Cyclin D1 (CCND1), CCND1 (gene 595)
Nature of the test: LTEA_HepaRG_CCND1: Life Technologies and Expression Analysis (LTEA) Assay for Cyclin D1 (CCND1) using HepaRG (AID 2283451). In short, it runs like this:
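Differentiated HepaRG cells exposed 48 h in serum-free induction medium to eight half-log concentrations from 100 uM top, 0.5% DMSO, duplicates. CCND1 mRNA measured by Fluidigm TaqMan qRT-PCR, normalised to ACTB, GAPDH, POLR2A; bidirectional fit.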

Read-out in test [5]: catalase (CAT), CAT (gene 847)
Description: LTEA_HepaRG_CAT: Life Technologies and Expression Analysis (LTEA) Assay for catalase (CAT) using HepaRG (AID 2283452). Summed up:
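Expression of CAT was quantified by TaqMan qRT-PCR with ACTB/GAPDH/POLR2A normalization after 48 h chemical exposure of HepaRG. Eight-point half-log series, top 100 uM, in 0.5% DMSO; gain or loss fitted against vehicle.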

Read-out in test [6]: flavin-containing dimethylaniline monooxygenases 3 (FMO3), FMO3 (gene 2328)
Description: LTEA_HepaRG_FMO3: Life Technologies and Expression Analysis (LTEA) Assay for flavin-containing dimethylaniline monooxygenases 3 (FMO3) using HepaRG (AID 2283453). In short, it runs like this:
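HepaRG, 48 h exposure, 8-pt half-log series from 100 uM, 0.5% DMSO vehicle, duplicates; FMO3 transcript by Fluidigm TaqMan qRT-PCR, housekeeping-normalized; gain/loss fit vs DMSO.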

Read-out in test [7]: Cytochrome P450 (CYP1A1), CYP1A1 (gene 1543)
Description: LTEA_HepaRG_CYP1A1: Life Technologies and Expression Analysis (LTEA) Assay for Cytochrome P450 (CYP1A1) using HepaRG (AID 2283454). Summed up: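 Differentiated human HepaRG cells, after 48 h plating, exposed in duplicate for 48 h in serum-free induction medium to 8 half-log concentrations up to 100 uM in 0.5% DMSO. CYP1A1 mRNA by qRT-PCR, normalized to ACTB/GAPDH/POLR2A; bidirectional fit versus DMSO.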

Read-out in test [8]: Forkhead box O1 (FOXO1), FOXO1 (gene 2308)
Nature of the test: LTEA_HepaRG_FOXO1: Life Technologies and Expression Analysis (LTEA) Assay for Forkhead box O1 (FOXO1) using HepaRG (AID 2283456). In short, it runs like this: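 Readout is FOXO1 transcript level by multiplexed qRT-PCR against three housekeeping genes, curve-fitted in both directions relative to 0.5% DMSO vehicle. Human HepaRG cultures received chemicals for 48 h, up to 100 uM in half-log steps.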

Read-out in test [9]: growth arrest and DNA damage 45 (GADD45A), GADD45A (gene 1647)
Nature of the test: LTEA_HepaRG_GADD45A: Life Technologies and Expression Analysis (LTEA) Assay for growth arrest and DNA damage 45 (GADD45A) using HepaRG (AID 2283458). Summed up:
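Human HepaRG liver cells are treated in duplicate for 48 h with chemicals in 0.5% DMSO, highest concentration 100 uM. Expression is read by qRT-PCR and analyzed in both directions against vehicle.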

Read-out in test [10]: ABC Transporter (ABCB1), ABCB1 (gene 5243)
Nature of the test: LTEA_HepaRG_ABCB1: Life Technologies and Expression Analysis (LTEA) Assay for ABC Transporter (ABCB1) using HepaRG (AID 2283460). In short, it runs like this:
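Expression of ABCB1 was quantified by qRT-PCR against three housekeeping genes after human HepaRG cultures received test chemicals for 48 hours. Concentrations spanned eight half-log steps topping at 100 uM in 0.5% DMSO; gain or loss of signal was fitted relative to vehicle.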

Read-out in test [11]: growth arrest and DNA damage 45 (GADD45B), GADD45B (gene 4616)
Description: LTEA_HepaRG_GADD45B: Life Technologies and Expression Analysis (LTEA) Assay for growth arrest and DNA damage 45 (GADD45B) using HepaRG (AID 2283461). Summed up:
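Differentiated human HepaRG cells in serum-free induction medium exposed 48 h in duplicate to eight concentrations, top 100 uM, half-log steps, 0.5% DMSO. GADD45B mRNA by TaqMan qRT-PCR, normalized to ACTB, GAPDH, POLR2A; bidirectional fit versus DMSO.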

Read-out in test [12]: ABC Transporter (ABCC3), ABCC3 (gene 8714)
Nature of the test: LTEA_HepaRG_ABCC3: Life Technologies and Expression Analysis (LTEA) Assay for ABC Transporter (ABCC3) using HepaRG (AID 2283462). In short, it runs like this:
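Differentiated human HepaRG cells exposed 48 h in serum-free induction medium, 0.5% DMSO vehicle, 8-point half-log series to 100 uM in duplicate. ABCC3 mRNA by qRT-PCR, normalised to ACTB, GAPDH, POLR2A; bidirectional fit vs DMSO.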

Read-out in test [13]: ABC Transporter (ABCB11), ABCB11 (gene 8647)
Nature of the test: LTEA_HepaRG_ABCB11: Life Technologies and Expression Analysis (LTEA) Assay for ABC Transporter (ABCB11) using HepaRG (AID 2283463). In short, it runs like this:
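ABCB11 transcript levels are read by Fluidigm TaqMan qRT-PCR after 48 h chemical treatment of human HepaRG cells. Concentrations span 100 uM downward in half-log steps with 0.5% DMSO; gain or loss is fitted against DMSO controls.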

Read-out in test [14]: ABC Transporter (ABCC2), ABCC2 (gene 1244)
Nature of the test: LTEA_HepaRG_ABCC2: Life Technologies and Expression Analysis (LTEA) Assay for ABC Transporter (ABCC2) using HepaRG (AID 2283464). Summed up:
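Differentiated HepaRG cells in serum-free induction medium exposed 48 h to eight half-log concentrations up to 100 uM, 0.5% DMSO, in duplicate. ABCC2 mRNA measured by qRT-PCR (TaqMan, Fluidigm), normalized to ACTB, GAPDH and POLR2A. Fitted in both directions against DMSO.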

Read-out in test [15]: Broad substrate specificity ATP-binding cassette transporter ABCG2 (Homo sapiens) (UniProt Q9UNQ0)
Nature of the test: LTEA_HepaRG_ABCG2: Life Technologies and Expression Analysis (LTEA) Assay for ABC Transporter (ABCG2) using HepaRG (AID 2283465). In short, it runs like this: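 Read-out is ABCG2 mRNA induction or loss quantified by qRT-PCR after 48 h chemical treatment of human HepaRG cells, normalized to three housekeeping genes. Concentrations reached 100 uM top in half-log steps; fitting was bidirectional against 0.5% DMSO.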

Read-out in test [16]: Cyclin D2 (CCND2), CCND2 (gene 894)
Nature of the test: LTEA_HepaRG_CCND2: Life Technologies and Expression Analysis (LTEA) Assay for Cyclin D2 (CCND2) using HepaRG (AID 2283449). Summed up:
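Read-out is CCND2 mRNA level measured by qRT-PCR in human HepaRG liver cells and normalised to three housekeeping genes. Chemicals were applied for 48 h at up to 100 uM, with gain or loss fitted relative to 0.5% DMSO.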

Read-out in test [17]: CFLAR gene, CFLAR (gene 8837)
Description: LTEA_HepaRG_CFLAR: Life Technologies and Expression Analysis (LTEA) Assay for CFLAR gene using HepaRG (AID 2283455). In short, it runs like this:
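HepaRG, 48 h exposure, 8-pt conc-response (100 uM top, half-log), 0.5% DMSO vehicle, duplicates. CFLAR expression by qRT-PCR; ACTB/GAPDH/POLR2A normalization; gain or loss fit vs DMSO baseline.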

Read-out in test [18]: Forkhead box O3 (FOXO3), FOXO3 (gene 2309)
Description: LTEA_HepaRG_FOXO3: Life Technologies and Expression Analysis (LTEA) Assay for Forkhead box O3 (FOXO3) using HepaRG (AID 2283459). Summed up: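 HepaRG, 48 h post-dose; 8 conc., half-log from 100 uM, 0.5% DMSO, duplicates; serum-free induction medium. Readout: FOXO3 mRNA, TaqMan qRT-PCR, housekeeping-normalized. Bidirectional curve fit vs DMSO baseline.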

Chain of Broad substrate specificity ATP-binding cassette transporter ABCG2 (Homo sapiens) (Q9UNQ0 whole entry, looked up): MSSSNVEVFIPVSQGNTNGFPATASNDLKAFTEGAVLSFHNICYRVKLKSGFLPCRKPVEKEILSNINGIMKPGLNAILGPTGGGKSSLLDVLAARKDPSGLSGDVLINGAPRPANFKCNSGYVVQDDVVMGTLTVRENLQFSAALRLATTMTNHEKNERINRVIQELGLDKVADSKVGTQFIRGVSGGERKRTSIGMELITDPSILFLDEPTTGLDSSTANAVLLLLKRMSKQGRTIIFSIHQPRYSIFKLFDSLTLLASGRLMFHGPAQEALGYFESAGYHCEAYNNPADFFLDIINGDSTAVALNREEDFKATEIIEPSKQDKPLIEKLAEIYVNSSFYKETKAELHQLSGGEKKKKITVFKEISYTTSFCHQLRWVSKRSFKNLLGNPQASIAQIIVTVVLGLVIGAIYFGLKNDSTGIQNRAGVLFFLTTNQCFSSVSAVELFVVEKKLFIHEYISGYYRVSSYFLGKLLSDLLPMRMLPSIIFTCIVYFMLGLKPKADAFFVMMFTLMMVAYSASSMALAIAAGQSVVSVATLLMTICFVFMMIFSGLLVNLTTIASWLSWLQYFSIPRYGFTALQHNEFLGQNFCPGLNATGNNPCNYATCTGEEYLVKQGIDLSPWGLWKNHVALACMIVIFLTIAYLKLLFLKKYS
Chain of Fatty acid synthase (Homo sapiens) (P49327 whole entry, looked up): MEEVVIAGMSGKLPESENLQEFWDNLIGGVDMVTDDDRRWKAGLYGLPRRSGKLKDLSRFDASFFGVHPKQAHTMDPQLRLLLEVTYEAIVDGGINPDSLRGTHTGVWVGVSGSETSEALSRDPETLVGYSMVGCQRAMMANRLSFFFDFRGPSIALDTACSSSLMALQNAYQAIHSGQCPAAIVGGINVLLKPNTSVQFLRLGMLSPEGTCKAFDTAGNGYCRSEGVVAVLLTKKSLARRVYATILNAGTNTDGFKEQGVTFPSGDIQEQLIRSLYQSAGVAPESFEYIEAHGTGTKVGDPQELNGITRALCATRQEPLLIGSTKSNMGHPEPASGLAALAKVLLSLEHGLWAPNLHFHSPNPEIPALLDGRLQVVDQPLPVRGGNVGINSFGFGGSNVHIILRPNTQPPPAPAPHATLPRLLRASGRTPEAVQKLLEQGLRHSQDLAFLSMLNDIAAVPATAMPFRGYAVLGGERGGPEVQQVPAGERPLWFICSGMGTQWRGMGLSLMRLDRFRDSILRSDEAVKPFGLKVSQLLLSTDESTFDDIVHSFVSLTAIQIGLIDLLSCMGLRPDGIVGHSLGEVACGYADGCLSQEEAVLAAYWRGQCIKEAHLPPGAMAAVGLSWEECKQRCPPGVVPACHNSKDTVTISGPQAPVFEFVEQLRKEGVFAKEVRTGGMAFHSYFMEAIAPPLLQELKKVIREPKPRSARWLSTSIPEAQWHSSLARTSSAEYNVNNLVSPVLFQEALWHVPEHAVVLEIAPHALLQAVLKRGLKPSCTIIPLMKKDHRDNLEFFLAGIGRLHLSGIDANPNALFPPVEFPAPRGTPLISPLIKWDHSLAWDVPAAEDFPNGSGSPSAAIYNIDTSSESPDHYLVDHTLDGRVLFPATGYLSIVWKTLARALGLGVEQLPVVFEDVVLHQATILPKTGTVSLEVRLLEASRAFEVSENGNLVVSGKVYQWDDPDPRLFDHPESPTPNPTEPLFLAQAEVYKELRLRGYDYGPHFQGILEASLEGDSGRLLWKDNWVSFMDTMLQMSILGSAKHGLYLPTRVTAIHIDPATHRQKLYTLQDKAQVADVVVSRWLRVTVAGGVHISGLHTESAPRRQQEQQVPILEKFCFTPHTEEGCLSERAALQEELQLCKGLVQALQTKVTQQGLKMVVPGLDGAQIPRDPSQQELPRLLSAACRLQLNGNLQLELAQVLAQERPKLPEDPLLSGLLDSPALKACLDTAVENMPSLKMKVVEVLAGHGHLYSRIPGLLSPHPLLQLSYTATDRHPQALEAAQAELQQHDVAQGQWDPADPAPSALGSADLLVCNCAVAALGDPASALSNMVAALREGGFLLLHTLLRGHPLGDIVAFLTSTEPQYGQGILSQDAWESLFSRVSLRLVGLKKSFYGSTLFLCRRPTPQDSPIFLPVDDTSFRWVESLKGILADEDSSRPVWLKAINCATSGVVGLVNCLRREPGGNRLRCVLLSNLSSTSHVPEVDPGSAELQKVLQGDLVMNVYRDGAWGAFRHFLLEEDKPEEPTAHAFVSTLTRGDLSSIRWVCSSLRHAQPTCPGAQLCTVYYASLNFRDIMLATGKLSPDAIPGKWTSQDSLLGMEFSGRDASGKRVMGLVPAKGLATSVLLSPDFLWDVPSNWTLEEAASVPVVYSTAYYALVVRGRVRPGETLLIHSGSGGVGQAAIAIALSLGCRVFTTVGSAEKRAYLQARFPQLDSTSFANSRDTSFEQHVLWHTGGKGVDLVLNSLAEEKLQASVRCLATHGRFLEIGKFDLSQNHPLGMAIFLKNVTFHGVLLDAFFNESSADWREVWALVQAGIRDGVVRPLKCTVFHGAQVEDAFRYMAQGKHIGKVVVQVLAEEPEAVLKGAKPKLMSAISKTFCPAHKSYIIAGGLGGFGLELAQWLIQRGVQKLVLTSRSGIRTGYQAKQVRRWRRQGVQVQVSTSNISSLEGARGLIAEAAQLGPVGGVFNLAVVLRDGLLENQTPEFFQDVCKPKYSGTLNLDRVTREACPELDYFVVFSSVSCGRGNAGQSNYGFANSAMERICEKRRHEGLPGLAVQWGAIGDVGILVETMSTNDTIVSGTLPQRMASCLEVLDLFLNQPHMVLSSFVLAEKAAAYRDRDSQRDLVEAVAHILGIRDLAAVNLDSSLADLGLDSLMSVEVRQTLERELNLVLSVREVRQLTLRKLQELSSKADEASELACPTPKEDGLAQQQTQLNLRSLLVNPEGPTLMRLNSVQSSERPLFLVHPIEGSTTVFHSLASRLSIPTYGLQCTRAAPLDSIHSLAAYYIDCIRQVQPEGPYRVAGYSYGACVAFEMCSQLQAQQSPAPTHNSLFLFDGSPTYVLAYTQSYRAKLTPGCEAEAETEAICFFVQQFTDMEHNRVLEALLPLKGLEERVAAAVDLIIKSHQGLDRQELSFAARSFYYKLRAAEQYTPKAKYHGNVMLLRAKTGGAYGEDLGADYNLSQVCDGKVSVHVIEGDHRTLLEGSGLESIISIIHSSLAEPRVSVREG

Turning to `CC(=O)C(C)=CC1C(C)=CCCC1(C)C` (centres undefined), the result in test [1], in [2], in [3], in test [4], in [5] and in test [6] was inactive. Besides, the compound was called inactive in [7], in test [8], in test [9], in test [10], in test [11] and in test [12]. For the same compound, the result in test [13], in test [14] and in test [15] was inactive.

With `CCCCCC(=O)O`, the compound was classed as inactive in [1], in [2], in test [16], in test [3], in [5] and in test [6]. In addition, the compound was classed as inactive in test [17], in test [8], in [9], in test [10], in [11] and in test [12]. The compound was called inactive in test [15]. In addition, in test [7], the AC50 is 70000 nM (active).

On to `CCCCN(CCCC)CCCC`, for which the compound was classed as inactive in test [1], in test [2], in test [16], in test [3], in test [5] and in test [6]. The compound was called inactive in test [7], in test [8], in test [9], in test [18], in [10] and in test [11]. Also, the compound was called inactive in [12] and in test [15].

In the case of `Cc1ccccc1Cl`, the compound was classed as inactive in [1], in [2], in test [16], in [3], in test [5] and in test [6]. The result in test [17], in test [8], in test [9], in test [18], in [10] and in test [11] was inactive. Besides, the outcome in [12] and in test [15] was inactive. Also, the concentration at half-maximal activity (AC50) in test [7] was 50000 nM (active).

On to `CC(=O)OC/C=C(\C)CCC=C(C)C`, for which the compound was classed as inactive in test [1], in test [2], in [16], in [3], in test [5] and in test [6]. In addition, the result in test [7], in test [17], in test [8], in test [9], in test [10] and in [11] was inactive. The result in test [12], in test [14] and in [15] was inactive.

Take `CCCCCCCCCCCCCCCCCC(=O)O`: the outcome in [1], in test [2], in test [16], in test [3], in test [5] and in test [6] was inactive. The result in test [17], in test [8], in test [9], in test [18], in test [10] and in test [11] was inactive. For the same compound, the outcome in [12] and in test [15] was inactive. In addition, the half-maximal activity concentration (AC50) in test [7] was 50000 nM (active).

With `CC(C)c1ccc(C(=O)N=C(N)N)cc1S(C)(=O)=O`, the concentration at half-maximal activity (AC50) was 669 nM (active) in [1]; 634 nM (active) in [16]; 361 nM (active) in test [3]; 600 nM (active) in test [7]; 361 nM (active) in test [17]; 498 nM (active) in test [8]. The concentration at half-maximal activity (AC50) was 676 nM (active) in test [9]; 8320 nM (active) in [10]; 392 nM (active) in test [13]; 14000 nM (active) in [14]; 681 nM (active) in test [15]. Besides, the call in test [2], in [5], in [6], in test [11] and in test [12] was inactive.

As usually defined, the AC50 is the midpoint of the concentration-response curve, whichever way the signal moves.
